# USP10 inh = inhibitors of human USP10 deubiquitinase. Q14694. purified USP10, Ub-rhodamine fluorescence, 60 min. inhibition, % at 20 µM. hit rate 1.1% among 47,000. AID 1645856
# USP8 block = inhibitors of human USP8 deubiquitinase; inhibition, % at 20 µM; AID 1645853; hit rate 4.2% among 47,000; P40818; purified USP8, Ub-rhodamine cleavage fluorescence, 30 min
# USP17 block = blocks human USP17 ubiquitin-rhodamine cleavage. purified USP17, Ub-rhodamine cleavage fluorescence, 3 h. AID 1645855. A8MUK1. hit rate 6.5% among 47,000. inhibition, % at 50 µM
# Target sequence (A8MUK1 whole entry, looked up): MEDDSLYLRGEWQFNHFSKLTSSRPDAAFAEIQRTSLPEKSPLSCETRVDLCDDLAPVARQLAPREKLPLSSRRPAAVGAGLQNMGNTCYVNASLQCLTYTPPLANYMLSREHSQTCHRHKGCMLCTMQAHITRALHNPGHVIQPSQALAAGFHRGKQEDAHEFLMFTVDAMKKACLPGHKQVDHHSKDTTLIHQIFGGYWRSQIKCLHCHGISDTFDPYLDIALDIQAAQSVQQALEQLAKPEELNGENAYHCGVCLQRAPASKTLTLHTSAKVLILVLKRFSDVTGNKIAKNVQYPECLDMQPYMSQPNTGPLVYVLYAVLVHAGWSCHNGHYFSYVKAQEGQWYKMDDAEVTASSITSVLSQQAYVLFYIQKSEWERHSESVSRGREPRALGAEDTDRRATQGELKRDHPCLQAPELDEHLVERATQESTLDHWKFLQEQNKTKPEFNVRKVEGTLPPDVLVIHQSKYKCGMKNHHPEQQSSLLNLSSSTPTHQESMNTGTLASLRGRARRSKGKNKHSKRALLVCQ
# USP28 block = human USP28 deubiquitinase inhibition; purified USP28, Ub-rhodamine cleavage fluorescence, 30 min; inhibition, % at 25 µM; Q96RU2; hit rate 3% among 47,000; AID 1645857
# USP30 inh = blocks human USP30 ubiquitin-rhodamine cleavage; Q70CQ3; purified USP30, Ub-rhodamine cleavage fluorescence; inhibition, % at 25 µM; hit rate 5.3% among 47,000
# An asterisk follows results filed as active; i = inactive; · = no result given. In the library only some 14% were active in any assay of this set; here they are far more common. Cut-off read from the data, not from the text of the source: active = inhibition above about 30%; inactive = the rest.
SMILES,USP10 inh,USP8 block,USP17 block,USP28 block,USP30 inh
O=C(Cc1ccccc1)NCCc1ccccc1,2,1,-1,-7,-53
Cc1nn(C)cc1C(=O)N1CCC2(CC1)CC1(CO2)Nc2ccccc2-n2cccc21 (centres undefined),-2,57*,38*,-20,-36
Cc1ccc(Cc2nc(-c3cccc(-c4ccn[nH]4)c3)no2)cc1,10,18,10,45*,2
COCCn1cnc(-c2nc(C(=O)NCCc3ccccn3)c3ccccn23)c1,-4,-121,-109,-88,-338
COc1cccc(NC(=O)Cn2cc(C(=O)C3CC3)c3ccccc32)c1,3,25,53*,12,69*
O=C(Nc1cc(S(=O)(=O)N2CCOCC2)ccc1Cl)c1cc2c(s1)CCCC2,7,0,4,0,-1
CC1CCN(c2ccc3nnc(CCC(=O)NCC(C)c4ccccc4)n3n2)CC1 (centres undefined),-1,2,-2,-5,-11
CCC(C)[C@H](NC(=O)N1CCn2c1nc1ccccc12)C(=O)NCCC1=CCCCC1 (some centres undefined),1,0,36*,-16,-25
O=C(NCc1ccco1)c1ccc(Cn2c(SCc3ccccc3)nc3ccncc32)cc1,0,35*,88*,72*,74*
COc1cccc(Cn2nc(C(=O)O)c3ccccc3c2=O)c1,-8,-14,-12,38*,2
CN(C)S(=O)(=O)N1CCC(Cc2cncc(-c3ccn[nH]3)n2)CC1,0,12,3,7,17
CCCCC(=O)Nc1ccc2c(c1)nc(CCN1CCN(c3ccc(C)cc3)CC1)n2C,0,4,3,1,7
N#Cc1c(-c2ccc(Cl)cc2)ccn2nc(-c3ccco3)nc12,-9,48*,-8,-191,i
CCCc1cc(N2CCN(C(=O)C3CCOC3)CC2)nc2nnc(CC)n12 (centres undefined),3,0,-25,10,20
Cc1cccc(NCc2cc(=O)n3cc(C)ccc3n2)c1,-1,12,46*,26,7
O=C(c1cccnc1)N1CCN(S(=O)(=O)c2ccc(Cl)cc2)CC1,-2,-8,-9,-17,-16
Cc1c(C)n(C)c2ccc(C(=O)NC3CCN(Cc4ccccc4)CC3)cc12,-5,-50,0,35*,-33
CCN(CC)CCn1c(NC(=O)c2ccc(S(=O)(=O)N3CCOCC3)cc2)nc2ccccc21,-3,70*,8,0,3
Clc1ccc2c(NCC3CCCO3)ncnc2c1 (centres undefined),1,-41,-2,-1,8
CC(=O)N1CCOc2cc(S(=O)(=O)N3CCCC3c3cc(C(C)C)on3)ccc21 (centres undefined),0,5,0,40*,14
Cc1noc(NS(=O)(=O)c2ccc(NC(=O)COc3ccc(N(C)C(=O)c4ccc(Cl)cc4)cc3)cc2)c1C,16,5,-28,·,·
CNc1nc2c(c(=O)n1C)CN(S(=O)(=O)c1ccc(F)c(Cl)c1)CC2,-1,-2,0,-5,-1
COc1ccc(CC(=O)N2CCc3nc(C(N)=O)sc3CC2)cc1,0,1,3,0,-154
CCCCCCCC/C=C\CCCCCCCc1cc(O)cc(O)c1C(=O)O,1,1,7,0,29
CCN(CC)CCCn1c(C)c(C)c2c(NCc3ccco3)ncnc21,-3,-11,-18,-8,-43
SMILES,USP10 inh,USP8 block,USP17 block,USP28 block,USP30 inh
COC(=O)c1ccc2c(=O)n(Cc3ccc(F)cc3)c(N3CCOCC3)nc2c1,0,17,13,9,12
C=CC(C)(C)c1[nH]c2ccccc2c1C[C@@H]1NC(=O)[C@H](Cc2cn(C(C)(C)C=C)c3ccccc23)NC1=O,4,10,-1,7,3
C=C1CCC[C@]2(C)C[C@H]3OC(=O)C(CN4CCCCC4CC)[C@H]3CC12 (some centres undefined),8,-4,-1,-1,40*
Cc1nn(-c2nc3ccccc3[nH]2)c2c1C(c1cccc(F)c1)CC(=O)N2 (centres undefined),14,19,-2,-8,-4
COc1ccc(C2CCNc3ccccc3N2)cc1 (centres undefined),-5,37*,-10,-29,-151
O=C1Nc2cc3c(cc2Sc2ccccc21)OCCO3,4,-14,67*,25,60*
N#Cc1ccccc1OCC(=O)NCc1ccc2c(c1)OCO2,-2,-16,-13,-11,-20
CN(C(=O)c1cccs1)c1nc2c(s1)CCc1occc1-2,4,6,37*,-21,-5
Cc1cc(NC(=O)c2nnn(-c3ccc(Cl)cc3)c2C)no1,5,13,9,7,17
Cn1cc2cccc(NC(=O)c3ccc(F)cc3)c2n1,2,91*,87*,9,-3
O=C(CC(C(=O)NCc1ccccc1)c1nc2ccccc2c(=O)[nH]1)NCc1ccccc1 (centres undefined),30,0,12,-1,26
O=C(NCc1ccc2c(c1)OCO2)c1nnc(Cc2ccc(F)cc2)o1,3,9,56*,5,22
Cc1oncc1C(=O)N1CC[C@H]2CO[C@H](CN3CCOCC3)[C@H]2C1,0,-141,6,17,30*
COc1cccc(CC(=O)Nc2cc(F)c3nc(N4CCOCC4)ccc3c2)c1,-4,72*,58*,36*,-96
O=C(Nc1cccc(F)c1)c1ccc(N2CCCCS2(=O)=O)cc1Cl,2,23,22,33*,0
O=C(NCCc1ccccn1)c1cn2ccnc(-c3ccc(F)cc3)c2n1,-3,2,21,4,56*
O=C(CSc1ccc(-c2ccncc2)nn1)Nc1ccc(Cl)cc1,1,4,32*,10,23
O=C(NCc1ccc(Cl)cc1)c1cc2c(s1)-c1ccccc1OC2,44*,74*,87*,25,55*
COCCn1c(=O)[nH]c2cc(-c3nc(-c4ccccc4)no3)ccc2c1=O,0,3,21,13,26
Cc1nc2ccccc2n1CC(=O)N1CCCC(c2ccnc(=O)[nH]2)C1 (centres undefined),0,0,1,0,3
COc1ccc(C2(c3nc(-c4cccc(F)c4)no3)CCOCC2)cc1,4,19,9,16,25
O=C(/C=C/c1ccc(F)cc1)N1CCc2ccccc2C1,1,88*,62*,28,1
Cc1cccc(-n2ncc(C(=O)Nc3cccc(F)c3)c2-n2cccc2)c1,5,15,11,16,34*
Cc1cccc(NC(=O)Cn2c(N3CCOCC3)nc(C)cc2=O)c1,0,0,-1,-11,1

# Screens from PubChem BioAssay.
